{"source": "PubChem BioAssay (NCATS)", "note": "Records with an inconclusive call do not appear. Unmarked numbers belong to inactive results. Active and inactive are the calls of the source. Calls come from the whole dose curve; as a rule, active = well fitted inhibition curve with a large enough effect; inconclusive = small, poorly fitted or top-dose-only effect; inactive = no such curve, though single readings can be large or run the other way. Note: nearly all actives have a fitted effect of over 35% in size. Potency is the fitted concentration of half-maximal effect.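 Throughout, for viability: 100% = DMSO-treated cells and 0% = medium-only wells without cells.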", "data": [{"test": "qHTS Screen of the MIPE 4.0 Collection Against Ewings Sarcoma (RDES) (AID 1259252);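 for viability (percent of control): 100% = DMSO-treated cells and 0% = medium-only wells without cells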", "settings": "RD-ES Ewing sarcoma viability, CellTiter-Glo, 48 h; series mostly up to 45.8 µM; viability (percent of control): at the top concentration", "outline": "(§1)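 CellTiter-Glo luminescence after 48 h compound exposure (titration) gave viability; percent activity used DMSO-treated cells as no inhibition and medium-only wells as full inhibition. Cells grown in RPMI/5% FBS, dosed 4 h post-seeding.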", "values": [{"smiles": "COC(=O)Nc1ccc(-c2nc(N3CCOCC3)c3cnn(C4CCN(C(=O)OC)CC4)c3n2)cc1", "Potency": "0.0372 µM (active)"}, {"smiles": "CN1CCN(c2cccc(Nc3nc4c(-c5ccc(S(C)(=O)=O)cc5)cccn4n3)c2)CC1", "Potency": "3.72 µM (active)"}, {"smiles": "CC1=C(C(=O)Nc2cc3cn[nH]c3cc2F)C(c2ccc(C(F)(F)F)cc2)CC(=O)N1", "note": "(centres undefined)", "Potency": "1.48 µM (active)"}, {"smiles": "CCC(c1ccc(O)cc1)C(CC)c1ccc(O)cc1", "note": "(centres undefined)", "Potency": "0.743 µM (active)"}, {"smiles": "COc1cc(C=CC(=O)O)ccc1O", "viability (percent of control)": "115%"}, {"smiles": "Cc1csc(-c2nnc(Nc3ccc(Oc4ncccc4-c4ccnc(N)n4)cc3)c3ccccc23)c1", "Potency": "0.0296 µM (active)"}, {"smiles": "COc1ccc(C=CC(=O)Nc2ccccc2C(=O)O)cc1OC", "viability (percent of control)": "124%"}, {"smiles": "CN(C)c1nc(Cc2ccc(NC(=O)c3ccc(C(F)(F)F)cc3)cc2)nc(N(C)C)c1CC(=O)O", "viability (percent of control)": "96%"}, {"smiles": "O=C1C(c2c(O)[nH]c3ccccc23)=Nc2ccccc21", "Potency": "0.469 µM (active)"}, {"smiles": "Cc1ccccc1C(C(=O)NC1CCCCC1)N(C(=O)CNc1ccc(C#N)cc1)c1cccc(F)c1", "note": "(centres undefined)", "viability (percent of control)": "95.4%"}, {"smiles": "CNC1CCC(N(Cc2cccc(-c3ccncc3)c2)C(=O)c2sc3ccccc3c2Cl)CC1", "note": "(centres undefined)", "Potency": "26.4 µM (active)"}, {"smiles": "CCOC(=O)N1c2ccc(C(F)(F)F)cc2[C@@H](N(Cc2cc(C(F)(F)F)cc(C(F)(F)F)c2)C(=O)OC)C[C@H]1CC", "Potency": "23.5 µM (active)"}, {"smiles": "C[C@@H]1CC=CC=CC=CC=C[C@@H](O[C@@H]2O[C@H](C)[C@@H](O)[C@H](N)[C@H]2O)C[C@@H]2O[C@](O)(C[C@@H](O)C[C@@H]3O[C@@H]3C=CC(=O)O1)C[C@H](O)[C@@H]2C(=O)O", "Potency": "7.43 µM (active)"}, {"smiles": "CC(C)[C@H](O)C(=O)N[C@@H](C)C(=O)N[C@@H]1C(=O)N(C)CCc2ccccc21", "Potency": "16.6 µM (active)"}, {"smiles": "CCC[C@@H](NC(=O)[C@@H]1[C@H]2CCC[C@@H]2CN1C(=O)[C@@H](NC(=O)[C@@H](NC(=O)c1cnccn1)C1CCCCC1)C(C)(C)C)C(=O)C(=O)NC1CC1", "viability (percent of control)": "87.2%"}, {"smiles": "C[C@@]1(C(=O)Nc2ccc(F)nc2)CCCN1c1nc(Nc2cc(C3CC3)[nH]n2)c2cccn2n1", "Potency": "2.64 µM (active)"}, {"smiles": "COc1cc2nccc(Oc3ccc(NC(=O)Nc4ccc(F)cc4F)c(F)c3)c2cc1OC", "Potency": "14.8 µM (active)"}, {"smiles": "Cc1cn([C@@H]2C[C@@H](O)[C@H](CO)O2)c(=O)[nH]c1=O", "viability (percent of control)": "118%"}, {"smiles": "Fc1ccc(C(c2ccc(F)cc2)N2CCN(CC=Cc3ccccc3)CC2)cc1", "viability (percent of control)": "95%"}, {"smiles": "COc1ccc2ccc(=O)oc2c1CC=C(C)C", "Potency": "23.5 µM (active)"}, {"smiles": "CCN1CCN(c2ccc(Nc3cc(N(C)C(=O)Nc4c(Cl)c(OC)cc(OC)c4Cl)ncn3)cc2)CC1", "viability (percent of control)": "114%"}, {"smiles": "CN(C)N=Nc1nc[nH]c1C(N)=O", "Potency": "18.7 µM (active)"}, {"smiles": "C=CC[N+]1([C@H]2C[C@H]3[C@@H]4CC[C@H]5C[C@H](O)[C@@H](N6CCOCC6)C[C@]5(C)[C@@H]4CC[C@]3(C)[C@H]2OC(C)=O)CCCC1", "viability (percent of control)": "99.9%"}, {"smiles": "CN[C@H]1[C@@H](O[C@@H]2[C@H](O[C@@H]3[C@@H](O)[C@@H](O)[C@@H](N=C(N)N)[C@@H](O)[C@@H]3N=C(N)N)O[C@H](C)[C@@]2(O)C=O)O[C@@H](CO)[C@@H](O)[C@H]1O", "viability (percent of control)": "118% [at 15.3 µM]"}, {"smiles": "O[C@@H](COc1cccc2ncccc12)CN1CCN(C2c3ccccc3[C@@H]3[C@H](c4ccccc42)C3(F)F)CC1", "note": "(some centres undefined)", "Potency": "20.9 µM (active)"}, {"smiles": "O=C(c1ccc(F)c(F)c1Nc1ccc(I)cc1F)N1CC(O)([C@H]2CCCCN2)C1", "Potency": "26.4 µM (active)"}, {"smiles": "COc1cc(N2CCN(C)CC2)ccc1Nc1nc(N)c(C(=O)c2c(Cl)cccc2Cl)s1", "Potency": "13.2 µM (active)"}, {"smiles": "CCCCC[C@H](O)C=C[C@H]1[C@H](O)CC(=O)[C@H]1CCCCCCC(=O)O", "viability (percent of control)": "126%"}, {"smiles": "COC(=O)[C@H](c1ccccc1Cl)N1CCc2sccc2C1", "viability (percent of control)": "113%"}, {"smiles": "CN(C)c1ccccc1CN1CCCN(Cc2ccccc2N(C)C)C1c1ccncc1", "Potency": "20.9 µM (active)"}, {"smiles": "CC(C)(F)C[C@H](N[C@@H](c1ccc(-c2ccc(S(C)(=O)=O)cc2)cc1)C(F)(F)F)C(=O)NC1(C#N)CC1", "Potency": "18.7 µM (active)"}, {"smiles": "OCCn1cc(-c2ccc3c(c2)CCC3=NO)c(-c2ccncc2)n1", "Potency": "26.4 µM (active)"}, {"smiles": "CC1(C)OC2CC3C4CC(F)C5=CC(=O)C=CC5(C)C4C(O)CC3(C)[C@]2(C(=O)CO)O1", "note": "(some centres undefined)", "viability (percent of control)": "122%"}, {"smiles": "Cc1ccc(C(=O)N(CCCN)[C@@H](c2oc3cc(Cl)ccc3c(=O)c2Cc2ccccc2)C(C)C)cc1", "viability (percent of control)": "3.31%"}, {"smiles": "FC(F)(F)c1ccc(C=Cc2nc(COc3ccc(CCCCn4ccnn4)cc3)co2)cc1", "Potency": "0.059 µM (active)"}, {"smiles": "CNc1nc(Nc2ccc(C(=O)N3CCOCC3)cc2OC)ncc1Cl", "viability (percent of control)": "126%"}, {"smiles": "C[C@H](CCC(=O)O)[C@H]1CC[C@H]2[C@H]3[C@@H](CC[C@]12C)[C@@]1(C)CC[C@@H](O)C[C@H]1C[C@@H]3O", "viability (percent of control)": "111%"}]}, {"test": "qHTS Screen of the MIPE 4.0 Collection Against Ewings Sarcoma (EW8) (AID 1259255)", "settings": "EW8 Ewing sarcoma viability, CellTiter-Glo, 48 h; series mostly up to 45.8 µM; viability: at the top concentration", "outline": "as §1", "values": [{"smiles": "COC(=O)Nc1ccc(-c2nc(N3CCOCC3)c3cnn(C4CCN(C(=O)OC)CC4)c3n2)cc1", "Potency": "0.148 µM (active)"}, {"smiles": "CN1CCN(c2cccc(Nc3nc4c(-c5ccc(S(C)(=O)=O)cc5)cccn4n3)c2)CC1", "Potency": "5.9 µM (active)"}, {"smiles": "CC1=C(C(=O)Nc2cc3cn[nH]c3cc2F)C(c2ccc(C(F)(F)F)cc2)CC(=O)N1", "note": "(centres undefined)", "viability": "105%"}, {"smiles": "CCC(c1ccc(O)cc1)C(CC)c1ccc(O)cc1", "note": "(centres undefined)", "Potency": "1.87 µM (active)"}, {"smiles": "COc1cc(C=CC(=O)O)ccc1O", "viability": "116%"}, {"smiles": "Cc1csc(-c2nnc(Nc3ccc(Oc4ncccc4-c4ccnc(N)n4)cc3)c3ccccc23)c1", "Potency": "0.0059 µM (active)"}, {"smiles": "COc1ccc(C=CC(=O)Nc2ccccc2C(=O)O)cc1OC", "viability": "99.9%"}, {"smiles": "CN(C)c1nc(Cc2ccc(NC(=O)c3ccc(C(F)(F)F)cc3)cc2)nc(N(C)C)c1CC(=O)O", "viability": "96.1%"}, {"smiles": "O=C1C(c2c(O)[nH]c3ccccc23)=Nc2ccccc21", "Potency": "26.4 µM (active)"}, {"smiles": "Cc1ccccc1C(C(=O)NC1CCCCC1)N(C(=O)CNc1ccc(C#N)cc1)c1cccc(F)c1", "note": "(centres undefined)", "viability": "113%"}, {"smiles": "CNC1CCC(N(Cc2cccc(-c3ccncc3)c2)C(=O)c2sc3ccccc3c2Cl)CC1", "note": "(centres undefined)", "Potency": "23.5 µM (active)"}, {"smiles": "CCOC(=O)N1c2ccc(C(F)(F)F)cc2[C@@H](N(Cc2cc(C(F)(F)F)cc(C(F)(F)F)c2)C(=O)OC)C[C@H]1CC", "Potency": "20.9 µM (active)"}, {"smiles": "C[C@@H]1CC=CC=CC=CC=C[C@@H](O[C@@H]2O[C@H](C)[C@@H](O)[C@H](N)[C@H]2O)C[C@@H]2O[C@](O)(C[C@@H](O)C[C@@H]3O[C@@H]3C=CC(=O)O1)C[C@H](O)[C@@H]2C(=O)O", "Potency": "11.8 µM (active)"}, {"smiles": "CC(C)[C@H](O)C(=O)N[C@@H](C)C(=O)N[C@@H]1C(=O)N(C)CCc2ccccc21", "viability": "102%"}, {"smiles": "CCC[C@@H](NC(=O)[C@@H]1[C@H]2CCC[C@@H]2CN1C(=O)[C@@H](NC(=O)[C@@H](NC(=O)c1cnccn1)C1CCCCC1)C(C)(C)C)C(=O)C(=O)NC1CC1", "Potency": "16.6 µM (active)"}, {"smiles": "C[C@@]1(C(=O)Nc2ccc(F)nc2)CCCN1c1nc(Nc2cc(C3CC3)[nH]n2)c2cccn2n1", "Potency": "1.05 µM (active)"}, {"smiles": "COc1cc2nccc(Oc3ccc(NC(=O)Nc4ccc(F)cc4F)c(F)c3)c2cc1OC", "Potency": "16.6 µM (active)"}, {"smiles": "Cc1cn([C@@H]2C[C@@H](O)[C@H](CO)O2)c(=O)[nH]c1=O", "viability": "100%"}, {"smiles": "Fc1ccc(C(c2ccc(F)cc2)N2CCN(CC=Cc3ccccc3)CC2)cc1", "Potency": "16.6 µM (active)"}, {"smiles": "COc1ccc2ccc(=O)oc2c1CC=C(C)C", "Potency": "7.43 µM (active)"}, {"smiles": "CCN1CCN(c2ccc(Nc3cc(N(C)C(=O)Nc4c(Cl)c(OC)cc(OC)c4Cl)ncn3)cc2)CC1", "viability": "112%"}, {"smiles": "CN(C)N=Nc1nc[nH]c1C(N)=O", "viability": "90.3%"}, {"smiles": "C=CC[N+]1([C@H]2C[C@H]3[C@@H]4CC[C@H]5C[C@H](O)[C@@H](N6CCOCC6)C[C@]5(C)[C@@H]4CC[C@]3(C)[C@H]2OC(C)=O)CCCC1", "viability": "114%"}, {"smiles": "CN[C@H]1[C@@H](O[C@@H]2[C@H](O[C@@H]3[C@@H](O)[C@@H](O)[C@@H](N=C(N)N)[C@@H](O)[C@@H]3N=C(N)N)O[C@H](C)[C@@]2(O)C=O)O[C@@H](CO)[C@@H](O)[C@H]1O", "viability": "122% [at 15.3 µM]"}, {"smiles": "O[C@@H](COc1cccc2ncccc12)CN1CCN(C2c3ccccc3[C@@H]3[C@H](c4ccccc42)C3(F)F)CC1", "note": "(some centres undefined)", "Potency": "23.5 µM (active)"}, {"smiles": "O=C(c1ccc(F)c(F)c1Nc1ccc(I)cc1F)N1CC(O)([C@H]2CCCCN2)C1", "Potency": "23.5 µM (active)"}, {"smiles": "COc1cc(N2CCN(C)CC2)ccc1Nc1nc(N)c(C(=O)c2c(Cl)cccc2Cl)s1", "Potency": "16.6 µM (active)"}, {"smiles": "CCCCC[C@H](O)C=C[C@H]1[C@H](O)CC(=O)[C@H]1CCCCCCC(=O)O", "viability": "112%"}, {"smiles": "COC(=O)[C@H](c1ccccc1Cl)N1CCc2sccc2C1", "viability": "124%"}, {"smiles": "CN(C)c1ccccc1CN1CCCN(Cc2ccccc2N(C)C)C1c1ccncc1", "Potency": "18.7 µM (active)"}, {"smiles": "CC(C)(F)C[C@H](N[C@@H](c1ccc(-c2ccc(S(C)(=O)=O)cc2)cc1)C(F)(F)F)C(=O)NC1(C#N)CC1", "Potency": "16.6 µM (active)"}, {"smiles": "OCCn1cc(-c2ccc3c(c2)CCC3=NO)c(-c2ccncc2)n1", "viability": "94.4%"}, {"smiles": "CC1(C)OC2CC3C4CC(F)C5=CC(=O)C=CC5(C)C4C(O)CC3(C)[C@]2(C(=O)CO)O1", "note": "(some centres undefined)", "viability": "105%"}, {"smiles": "Cc1ccc(C(=O)N(CCCN)[C@@H](c2oc3cc(Cl)ccc3c(=O)c2Cc2ccccc2)C(C)C)cc1", "viability": "2.7%"}, {"smiles": "FC(F)(F)c1ccc(C=Cc2nc(COc3ccc(CCCCn4ccnn4)cc3)co2)cc1", "Potency": "0.743 µM (active)"}, {"smiles": "CNc1nc(Nc2ccc(C(=O)N3CCOCC3)cc2OC)ncc1Cl", "viability": "120%"}, {"smiles": "C[C@H](CCC(=O)O)[C@H]1CC[C@H]2[C@H]3[C@@H](CC[C@]12C)[C@@]1(C)CC[C@@H](O)C[C@H]1C[C@@H]3O", "Potency": "18.7 µM (active)"}]}]}
